From PubChem BioAssay come the findings set out here.

The test system of assay [1] is Plasmodium falciparum Sir2 (PF13_0152, Sir2A). The experiment in a line: Plasmodium falciparum Sir2A binding compounds – biochemical, small-molecule microarray, 635 nm fluorescence, primary screen (AID 1098).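 Note: score merges spot fluorescence intensity with its signal-to-noise ratio.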 The note with it: fluorescence 635 nm, higher = more signal.
Assay [2] is described as follows: probe aDKK1 binding to arrayed compounds – biochemical, biotinylated probe, 635/667 nm fluorescence, primary screen (AID 1099).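 Note: score merges 667nm spot fluorescence with signal to noise across triplicate slides.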 The note with it: small-molecule microarray, higher = more signal.
Assay [3] is described as follows: probe aCHRDL2 binding to arrayed compounds – biochemical, biotinylated probe, 635/667 nm fluorescence, primary screen (AID 1100). As to conditions: small-molecule microarray, higher = more signal.
Assay [4] can be described thus: change in splice reporter luminescence, either direction, cell-based, HEK293, spliceosome inhibition project, primary screen (AID 1101).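 Note: HEK293 cells carrying a splicing-competent luciferase reporter gene; test concentration not given here.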 As to conditions: HEK293 splicing luciferase reporter, 24 h, higher = more signal, called active from +8 up or from −8 down.
In assay [5] the target is Fibroblast growth factor 10 (Homo sapiens) (UniProt O15520). The experiment in a line: compounds binding fibroblast growth factor 10 – biochemical, small-molecule microarray, 635 nm fluorescence, primary screen (AID 1102). As to conditions: FGF10 binding, fluorescence 635 nm, higher = more signal.
Assay [6] deals with glycogen synthase kinase-3 (GSK3A per assay name; protocol says GSK3B). The experiment in a line: compounds binding glycogen synthase kinase-3 – biochemical, small-molecule microarray, 635 nm fluorescence, GSK3A, primary screen (AID 1103). Note: the record names both GSK3A and GSK3B. The note with it: fluorescence 635 nm, higher = more signal.
For assay [7], the target named is Epidermal growth factor receptor (Homo sapiens) (UniProt P00533). The assay is described as follows: compounds binding epidermal growth factor receptor – biochemical, small-molecule microarray, 635 nm fluorescence, primary screen (AID 1104).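 Note: score merges 667 nm emission intensity with spot signal to noise over triplicate slides.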 The note with it: EGFR binding, higher = more signal.
The target in assay [8] is Follistatin-related protein 3 (Homo sapiens) (UniProt O95633). The experiment in a line: compounds binding follistatin-related protein 3 – biochemical, small-molecule microarray, 635 nm fluorescence, primary screen (AID 1105).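 Note: score merges emission near 667 nm and signal to noise per printed spot across three slides.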 As to conditions: FSTL3 binding, higher = more signal.
Assay [9] has as its target Dickkopf-related protein 1 (Homo sapiens) (UniProt O94907). The assay is described as follows: small molecules binding DKK1 protein – biochemical, small-molecule microarray, 635 nm fluorescence scan, primary screen (AID 1106).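 Note: score merges emission near 667 nm with signal to noise over three replicate slides.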 The note with it: higher = more signal.
Assay [10] concerns Inhibin beta A chain (activin A). The experiment in a line: small molecules binding activin A – biochemical, small-molecule microarray, 635 nm fluorescence scan, primary screen (AID 1107).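 Note: mouse activin A protein probed at 4.33 µg/mL on printed slides; score merges bound-protein fluorescence near 667 nm with spot signal-to-noise.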 As to conditions: INHBA, higher = more signal.
Assay [11] relates to Human papillomavirus type 1a protein E7 (residues 44-93). The assay is described as follows: small molecules binding HPV E7 44-93 – biochemical, small-molecule microarray, residues 44-93, 635 nm fluorescence, primary screen (AID 1108).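 Note: E7 fragment applied at 1 µg/mL in TBST for 1 h at 4 C; score combines spot fluorescence with its signal to noise ratio.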 The note with it: fluorescence 635 nm, higher = more signal.
Assay [12] in a line: hepatitis C replication reporter changes, two-sided – Huh7 cells, luciferase reporter, HCV replication inhibitor project, primary screen (AID 1109).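 Note: huh7 hepatoma cells harbouring a luciferase neomycin HCV replicon reporter; luciferase luminescence as measure of HCV replicon replication; test concentration not given here.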 The note with it: Huh7 HCV replicon luciferase reporter, 48 h; higher = more signal.
Assay [13] concerns the target Left-right determination factor 2 (Homo sapiens) (UniProt O00292). The assay is described as follows: small molecules binding LEFTY2 protein – biochemical, small-molecule microarray, 635 nm fluorescence scan, primary screen (AID 1110). The note with it: higher = more signal.
Assay [14] addresses Calmodulin-1 (Homo sapiens) (UniProt P0DP23). The experiment in a line: small molecules binding calmodulin-1 with EGTA – biochemical, small-molecule microarray, Cy5-labelled CALM1, profiling panel (AID 1111).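 Note: labelled calmodulin applied in Tris saline Tween buffer holding calcium plus EGTA and DTT.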 As to conditions: Cy5-CALM1 binding fluorescence, higher = more signal.
Assay [15] has the same target. The assay is described as follows: small molecules binding Ca-loaded calmodulin-1 – biochemical, small-molecule microarray, Cy5-labelled CALM1, plus calcium, artefact control for SMM control-protein annotation, profiling panel (AID 1112).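 Note: score merges spot fluorescence with signal to noise from triplicate slides.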 The note with it: Cy5-CALM1 binding fluorescence, higher = more signal.
Assay [16] can be described thus: probe aWnt5a binding to arrayed compounds – biochemical, biotinylated probe, 635/667 nm fluorescence, primary screen (AID 1113).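 Note: score merges 667 nm fluorescence intensity with signal-to-noise per printed feature.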 The note with it: small-molecule microarray, higher = more signal.
Assay [17] can be described thus: probe aShh binding to arrayed compounds – biochemical, biotinylated probe, 635/667 nm fluorescence, primary screen (AID 1114).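 Note: probe is biotin-labelled aShh protein from a stem cell growth factor screen; measures binding of labelled protein to compounds printed on the slide; score merges feature fluorescence at 667 nm with signal-to-noise.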 The note with it: small-molecule microarray, higher = more signal.
Assay [18] is described as follows: probe aNog binding to arrayed compounds – biochemical, biotinylated probe, 635/667 nm fluorescence, primary screen (AID 1115).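 Note: probe is biotinylated aNog protein used at 0.15 µg/mL for 1 h at 4 C; z-score combines 667 nm fluorescence of each spot with its signal to noise.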 The note with it: small-molecule microarray, higher = more signal.
The target in assay [19] is Torsin-1A-interacting protein 1 (Homo sapiens) (UniProt Q5JTV8). The experiment in a line: compound microarray binding of lysate hLAP1 – cell lysate, small-molecule microarray, COS7 lysate, 635/667 nm fluorescence, primary screen (AID 1116). The note with it: 635 nm fluorescence, higher = more signal.
Assay [20] concerns the target Alpha-bungarotoxin (Bungarus multicinctus) (UniProt P60615). The experiment in a line: compounds binding labelled alpha-BTX control protein – biochemical, small-molecule microarray, Alexa647 label, 635/667 nm fluorescence, artefact control for SMM control protein annotation, profiling panel (AID 1117). The note with it: alpha-BTX-A647 binding fluorescence, higher = more signal.

Active and inactive are the calls of the source.

Chain of Left-right determination factor 2 (Homo sapiens) (O00292 whole entry, looked up): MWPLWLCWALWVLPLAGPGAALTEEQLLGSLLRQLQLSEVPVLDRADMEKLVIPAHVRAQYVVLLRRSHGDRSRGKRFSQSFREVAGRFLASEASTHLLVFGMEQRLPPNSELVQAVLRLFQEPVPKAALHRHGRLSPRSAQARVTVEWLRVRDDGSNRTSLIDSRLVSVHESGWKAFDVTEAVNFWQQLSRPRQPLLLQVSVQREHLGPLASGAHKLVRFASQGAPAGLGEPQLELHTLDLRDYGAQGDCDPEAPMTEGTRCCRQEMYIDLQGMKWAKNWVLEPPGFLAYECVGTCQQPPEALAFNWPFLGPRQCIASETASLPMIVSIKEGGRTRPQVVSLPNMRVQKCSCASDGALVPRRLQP
Chain of Alpha-bungarotoxin (Bungarus multicinctus) (P60615 whole entry, looked up): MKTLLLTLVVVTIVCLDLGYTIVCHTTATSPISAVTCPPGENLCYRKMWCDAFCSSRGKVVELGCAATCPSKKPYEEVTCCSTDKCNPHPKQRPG
Chain of Torsin-1A-interacting protein 1 (Homo sapiens) (Q5JTV8 whole entry, looked up): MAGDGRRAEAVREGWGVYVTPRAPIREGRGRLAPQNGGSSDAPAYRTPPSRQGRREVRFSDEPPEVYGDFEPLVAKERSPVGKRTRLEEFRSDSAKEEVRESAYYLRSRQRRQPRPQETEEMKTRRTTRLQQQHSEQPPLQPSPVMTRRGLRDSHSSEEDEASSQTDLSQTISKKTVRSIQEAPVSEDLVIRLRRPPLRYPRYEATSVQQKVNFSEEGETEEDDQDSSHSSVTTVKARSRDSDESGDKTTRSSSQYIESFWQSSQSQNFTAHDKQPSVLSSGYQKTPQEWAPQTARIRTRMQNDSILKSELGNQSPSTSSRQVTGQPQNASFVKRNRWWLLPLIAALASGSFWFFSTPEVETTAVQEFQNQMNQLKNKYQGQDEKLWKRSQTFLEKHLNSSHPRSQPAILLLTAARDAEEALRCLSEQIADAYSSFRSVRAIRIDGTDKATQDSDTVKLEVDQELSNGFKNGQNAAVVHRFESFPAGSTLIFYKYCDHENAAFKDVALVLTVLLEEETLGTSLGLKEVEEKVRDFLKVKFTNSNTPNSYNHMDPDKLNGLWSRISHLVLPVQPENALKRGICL
Chain of Follistatin-related protein 3 (Homo sapiens) (O95633 whole entry, looked up): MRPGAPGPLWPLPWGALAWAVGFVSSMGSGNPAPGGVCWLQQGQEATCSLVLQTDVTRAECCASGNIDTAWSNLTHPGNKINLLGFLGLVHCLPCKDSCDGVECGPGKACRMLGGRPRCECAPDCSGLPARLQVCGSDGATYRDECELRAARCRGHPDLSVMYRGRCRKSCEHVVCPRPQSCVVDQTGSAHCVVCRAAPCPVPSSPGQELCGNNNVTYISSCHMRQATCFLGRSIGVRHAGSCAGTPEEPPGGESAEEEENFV
Chain of Fibroblast growth factor 10 (Homo sapiens) (O15520 whole entry, looked up): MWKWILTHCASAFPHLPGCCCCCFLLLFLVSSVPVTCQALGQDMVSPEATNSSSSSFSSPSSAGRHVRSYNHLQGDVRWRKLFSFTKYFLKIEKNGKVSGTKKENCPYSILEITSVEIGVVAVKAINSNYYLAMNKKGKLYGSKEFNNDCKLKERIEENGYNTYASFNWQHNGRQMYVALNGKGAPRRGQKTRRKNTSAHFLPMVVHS
Chain of Epidermal growth factor receptor (Homo sapiens) (P00533 whole entry, looked up): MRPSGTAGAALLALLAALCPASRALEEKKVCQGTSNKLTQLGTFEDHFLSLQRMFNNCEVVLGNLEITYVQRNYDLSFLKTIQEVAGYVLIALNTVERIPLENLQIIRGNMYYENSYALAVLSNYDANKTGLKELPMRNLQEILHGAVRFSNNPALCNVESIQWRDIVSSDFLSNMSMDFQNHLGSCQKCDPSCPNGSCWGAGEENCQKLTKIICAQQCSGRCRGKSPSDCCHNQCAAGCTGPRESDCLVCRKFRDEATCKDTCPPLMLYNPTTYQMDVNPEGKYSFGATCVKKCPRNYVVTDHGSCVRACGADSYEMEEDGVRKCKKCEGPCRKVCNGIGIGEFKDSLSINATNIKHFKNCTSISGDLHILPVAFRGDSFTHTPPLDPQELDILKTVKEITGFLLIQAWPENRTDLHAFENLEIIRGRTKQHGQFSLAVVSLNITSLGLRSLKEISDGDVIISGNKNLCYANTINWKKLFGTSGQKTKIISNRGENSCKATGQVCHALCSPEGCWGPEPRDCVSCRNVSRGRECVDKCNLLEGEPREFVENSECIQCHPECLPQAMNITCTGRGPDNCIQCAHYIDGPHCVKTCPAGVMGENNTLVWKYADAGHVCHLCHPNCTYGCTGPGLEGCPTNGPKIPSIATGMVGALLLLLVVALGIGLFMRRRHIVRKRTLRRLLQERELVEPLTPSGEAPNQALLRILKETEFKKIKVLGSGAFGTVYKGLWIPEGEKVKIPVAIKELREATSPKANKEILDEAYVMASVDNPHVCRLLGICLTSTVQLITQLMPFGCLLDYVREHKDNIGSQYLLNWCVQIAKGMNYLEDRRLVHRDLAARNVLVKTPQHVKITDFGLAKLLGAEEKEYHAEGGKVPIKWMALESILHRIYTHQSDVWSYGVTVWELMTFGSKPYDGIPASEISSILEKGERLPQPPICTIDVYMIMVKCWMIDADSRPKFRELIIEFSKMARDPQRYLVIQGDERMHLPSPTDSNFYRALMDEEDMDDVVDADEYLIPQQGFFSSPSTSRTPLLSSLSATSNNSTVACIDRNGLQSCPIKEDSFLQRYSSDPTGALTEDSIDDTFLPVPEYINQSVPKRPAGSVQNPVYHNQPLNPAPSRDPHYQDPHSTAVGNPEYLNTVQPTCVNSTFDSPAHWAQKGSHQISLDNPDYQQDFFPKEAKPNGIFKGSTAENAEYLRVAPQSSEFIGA
Chain of Dickkopf-related protein 1 (Homo sapiens) (O94907 whole entry, looked up): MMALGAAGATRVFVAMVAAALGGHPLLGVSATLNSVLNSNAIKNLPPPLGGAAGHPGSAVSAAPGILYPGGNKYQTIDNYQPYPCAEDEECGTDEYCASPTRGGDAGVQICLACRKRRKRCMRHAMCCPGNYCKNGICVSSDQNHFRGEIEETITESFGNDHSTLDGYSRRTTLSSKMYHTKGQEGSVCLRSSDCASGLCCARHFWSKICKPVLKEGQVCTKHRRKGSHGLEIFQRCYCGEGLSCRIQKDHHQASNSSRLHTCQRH

In the case of `COc1ccc(C#Cc2ccc3c(c2)[C@]2(C(=O)N3)[C@H](C(=O)N3CCCCCCC3)[C@H]3C(=O)O[C@H](c4ccccc4)[C@H](c4ccccc4)N3[C@@H]2c2ccc(O)cc2)cc1`, the composite z-score in [1] is 1.57; in assay [2], 1.36; in assay [3], 0.696; in assay [5] it was 0.684; in assay [6], 1.16; in [7], 0.427. Besides, the composite z-score in assay [8] came to 1.2; in [9], 0.608; in [10] it was 0.85; in assay [11] it was 0.871; in assay [13], 0.536; in assay [14], 1.51. Also, the composite z-score in [15] stood at 0.426; in assay [16], 0.19; in assay [17], 0.162; in assay [18], 2.3; in assay [19], 2.85; in assay [20], 1.22. Moreover, the values for the z-score in [4] and in assay [12] were -0.547 (inactive) and -0.764, respectively.
Take `COC(=O)[C@@]1(Cc2ccc(F)cc2)[C@H]2c3cc(C(=O)N4CCCC4)n(CC4CC4)c3C[C@H]2CN1C(=O)c1ccccc1`: the composite z-score was found to be 1.4 in [1]; 1.15 in assay [2]; 1.3 in [3]; 0.692 in [5]; 0.621 in assay [6]; 0.915 in [7]. Besides, the composite z-score in [8] turned out to be 0.466; in assay [9], 0.0587; in assay [10], 0.789; in assay [11], 1.39; in [13], 1.29; in assay [14], 2.43. Further, the composite z-score in [15] is 0.701; in assay [16] it was 0.0139; in assay [17] it was 0.184; in assay [18], 1.96; in assay [19], 1.22; in assay [20] it was 1.33. The z-score was -0.761 (inactive) in assay [4] and -1.94 in assay [12].
`CC(=O)N1CC(C(O)C2C=CC3C(=O)NC(=O)C3N2Nc2ccc(Cl)cc2Cl)c2ccccc21` (stereo not given): the composite z-score in assay [1] is 0.669; in [2] it was 1.95; in assay [3] it was 1.07; in assay [5], 0.693; in assay [6], -0.28; in assay [7] it was -0.105. The composite z-score in assay [8] was 0.797; in [9], 0.0106; in assay [10], 1.19; in [11], 0.759; in assay [13], -0.138; in assay [14], 1.18. The composite z-score in assay [15] turned out to be 0.789; in [16] it was 0.0437; in [17], 0.806; in assay [18], 1.5; in assay [19], 0.033; in [20], 0.869. Besides, the z-score in assay [4] was 0.622 (inactive); in assay [12] it was -0.819.
With `C=CC[C@H](OC(=O)Nc1ccc(SC)cc1)c1ccc(OCCO)cc1`, the composite z-score in [1] was 0.392; in assay [2], -0.164; in assay [3] it was 0.799; in assay [5], -0.163; in [6], -0.989; in [7] it was -0.634. Besides, the composite z-score in [8] was -0.0191; in assay [9], -0.472; in [10] it was 0.138; in assay [11] it was -0.833; in assay [13] it was -0.952; in [14], -0.316. The composite z-score in assay [15] is 0.461; in [16], -0.0994; in assay [17] it was 0.0188; in assay [18], 1.48; in assay [19], -0.286; in assay [20], 0.191. Also, the values for the z-score in assay [4] and in [12] were -1.69 (inactive) and 1.34, respectively.
On to `C=CCOC(=O)[C@H]1[C@@H]2C(=O)O[C@@H](c3ccccc3)[C@@H](c3ccccc3)N2[C@@H](c2ccc(OCCOC(=O)[C@H]3C[C@H]4C(=O)N[C@@H](CCCCNC(C)=O)C(=O)N4[C@H]3c3cccc(OCCO)c3)cc2)[C@]12C(=O)Nc1ccc(I)cc12`, for which the composite z-score is 1.14 in assay [1]; -0.886 in [2]; -0.887 in [3]; 1.49 in assay [5]; 0.677 in assay [6]; 0.463 in [7]. Further, the composite z-score in assay [8] was 1.43; in assay [9], 0.719; in assay [10], 0.0677; in [11] it was 1.42; in assay [13], 0.801; in assay [14] it was -0.0021. The composite z-score was -0.451 in assay [15]; 0.0825 in assay [16]; -0.705 in [17]; -0.632 in [18]; 0.339 in assay [19]; 0.975 in assay [20]. In addition, the values for the z-score in [4] and in [12] were -1.5 (inactive) and -1.21, respectively.
Consider `O=C(CS)NCCCCCNC(=O)[C@@H]1C[C@@H]2C(=O)N[C@@H](Cc3ccccc3)C(=O)N2[C@@H]1c1cccc(OCCO)c1`, for which the composite z-score came out at 1.74 in [1]; 0.0021 in [2]; 0.0402 in [3]; 1.17 in assay [5]; 1.32 in [6]; 0.526 in [7]. Further, the composite z-score in [8] is 0.988; in assay [9], 1.25; in [10], -0.678; in assay [11] it was 1.41; in assay [13] it was 0.705; in [14], 1.94. The composite z-score in assay [15] was -0.0675; in assay [16], -0.302; in assay [17], -0.482; in assay [18], -0.458; in assay [19], 1.08; in assay [20] it was 1.54. Moreover, the z-score in assay [4] was -0.345 (inactive); in assay [12], 0.266.
